The list is not random: actives were taken first. Their share in the collection is about 0.91%.
LNCaP diff act = activators of LNCaP prostate cell differentiation, primary screen, flow cytometry side scatter; AID 795, 2007; 24,000 tested, 0.56% active; side scatter shift, % at 10 µM; 4 d;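 active = side scatter shift above 30%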;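 also: androgen-responsive LNCaP prostate cancer cells in charcoal-stripped serum medium; percent of cells past a gate set so DMSO wells show 10% shift; higher shift means more granular cells and more differentiation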
S aureus QS inh = S. aureus quorum sensing inhibitors, primary screen, RNAIII-GFP reporter, flow cytometry; S. aureus RN6390 RNAIII-GFP reporter, AIP-induced, flow cytometry 3 h; inhibition, % at 2 µM; 24,000 tested, 0.3% active; AID 527, 2006;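 active = share of bacteria positive for the green fluorescent reporter and its mean brightness both inhibited by 50% or more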;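 also: 0% = AIP-stimulated control and 100% = unstimulated bacteria without AIP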
26S disassembly = inhibitors of ATP-driven 26S proteasome dissociation, primary screen, biochemical, bead-based flow cytometry, GFP-tagged proteasome | anti-FLAG beads, GFP-proteasome disassembly | inhibition of disassembly, % (test concentration not listed) | 24,000 tested, 0.2% active | AID 751, 2007;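 active = inhibition of disassembly above about 33%, limit read from the data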;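 also: plate controls were ATP control with full disassembly for no effect and ATP-gamma-S intact proteasomes for full effect; higher percent means more bead fluorescence retained so stronger block of disassembly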
An asterisk follows results filed as active; . = no result shown; ! = not confirmed by another sample.

SMILES	LNCaP diff act	S aureus QS inh	26S disassembly
CC(=O)Oc1cccc(/C=c2\sc3nc(-c4ccco4)nn3c2=O)c1	5	-1	2
Cc1ccc2oc(=O)c3cnn(CC(=O)N(CCCN4CCOCC4)Cc4ccco4)c3c2c1	6	0	2
O=C(O)CCc1cc(I)c(Oc2ccc(O)c(I)c2)c(I)c1	7	88*	0
O=C(CN1CCN(Cc2ccc(Cl)cc2)C1=O)NCCN1CCCC1	11	0	49*
COc1ccc2nc(NC(=O)C(NS(=O)(=O)c3cccc4nsnc34)C(C)C)sc2c1 (stereo unspecified)	.	-2	.
O=C(c1ccc(Br)o1)N(Cc1ccccc1)c1ccccn1	8	0	1
COc1cc(N2C(=O)NC3CC2(C)Oc2ccc(Br)cc23)cc(OC)c1OC (stereo unspecified)	10	3	0
CCOC(=O)c1sc(NC(=O)CSc2nc3c(cc2C#N)CCC3)c(C#N)c1C	5	-14	1
N=c1n(CCN2CCCCC2)c2ccccc2n1CC(O)COc1ccccc1 (stereo unspecified)	64*	2	5
CCOCCCNC(=O)c1cn(C)c(=O)c2cc(OC)c(OC)cc12	9	-2	-1
CCOC(=O)N1CCC(NC(=O)c2cccc3c2C(=O)N(c2ccc(OC)cc2)C3)CC1	10	5	0
Cc1nc2ccccn2c1/C(O)=C1\C(=O)C(=O)N(CCCN(C)C)C1c1ccc(Cl)cc1 (stereo unspecified)	1	-2	0
Cc1onc(-c2ccccc2)c1C(=O)N[C@@H]1C(=O)N2[C@@H]1SC(C)(C)[C@@H]2C(=O)O	3	-2	0
Cc1cccc2cc(C#N)c(SCCN3CCCCC3)nc12	40*	25	10
Cn1nc(-c2ccc(Cl)cc2)c2cc(C(=O)NCCCN3CCOCC3)sc21	31*	0	-2
CCOc1ccccc1NC(=O)c1nc[nH]c1C(=O)Nc1ccccc1OCC	64*	-1	5
OC(COc1ccc(OCC(O)CN2CCCCCC2)cc1)CN1CCCCCC1 (stereo unspecified)	2	-4	0
O=C(COc1ccc(S(=O)(=O)N2CCCC2)cc1Cl)NC1CC1	36*	0	0
CCOCCCNC(=O)c1cc2c(-c3ccc(Cl)cc3)nn(C)c2s1	0	-5	-1
COc1ccc(C2C(C(=O)NCC3CCCO3)c3cc(OC)c(OC)cc3C(=O)N2C)cc1OC (stereo unspecified)	3	-2	1
COc1cccc(-c2nc(CS(=O)CC(=O)NCc3ccccc3)c(C)o2)c1 (stereo unspecified)	11	0	10
Cc1cccc(N2CCN(C(=O)c3cc4c(C)nc5ccccc5c4o3)CC2)c1C	4	6	1
Cn1c(C(=O)N2CCN(c3ccccn3)CC2)cc2c(=O)n(C)c3ccccc3c21	8	-1	1
CCOc1ccccc1NC(=O)Cn1nnc(C(=O)Nc2ccccc2Cl)c1N	10	4	1
Cc1nc2cccc(C(=O)NCc3ccccc3)c2o1	5	-7	1
SMILES	LNCaP diff act	S aureus QS inh	26S disassembly
COc1ccc(-c2cc(-c3ccc(F)cc3)nc(N3CCN(C)CC3)n2)cc1	48*	18	0
CC(=O)N1CCc2cc(C(=O)CN3CCCN(Cc4ccc(F)cc4)C3)ccc21	3	-1	-2
CC(=O)Nc1cc(C(=O)N2CCOCC2)ccc1S(=O)(=O)c1ccc(C)cc1	37*	-4	0
CC1CCN(S(=O)(=O)c2ccc3c(c2)oc(=O)n3CC(=O)NCc2ccc3c(c2)OCO3)CC1	20	67*	4
CCNc1c2c3c(cccc3n(C)c1=O)C(=O)c1ccccc1-2	4	11	59*
CCc1ccccc1NC(=O)CN1C(=O)C2CCCN2c2ncc(Cl)cc21 (stereo unspecified)	11	-3	1
O=C(c1ccc(CNc2c(N3CCCC3)c(=O)c2=O)cc1)N1CCc2ccccc2C1	8	1	-1
COc1ccc2oc(C(=O)C3CC3)c(NC(=O)CCCN3C(=O)c4ccccc4C3=O)c2c1	9	-2	0
COc1ccccc1/C=c1\sc2nc(-c3ccco3)nn2c1=O	2	7	5
CC1CCC(NC(=O)CN2C(=O)C3CCCN3c3ncc(Cl)cc32)CC1 (stereo unspecified)	12	2	17
CCN(CC)c1ccc(-c2c(C#N)c(N)nc(OC)c2C#N)cc1	11	14	57*
COc1cc2c(cc1OC)C(c1ccccc1O)N(C1CC(=O)N(c3ccccc3)C1=O)CC2 (stereo unspecified)	3	-2	0
O=S(=O)(NCCc1ccccn1)c1cccs1	5	-1	0
Cc1c(C(=O)NCc2ccc3c(c2)OCO3)oc2ccc(S(=O)(=O)N3CCC(C)CC3)cc12	5	0	1
CN1CCc2nc(SCC(=O)Nc3ccc(F)cc3)c(C#N)cc2C1	0	1	0
CC(=O)N1C(=O)C(=C2C=C(C)OC(C)=C2)c2ccccc21	3	0	85*
COc1ccc(C2C(C(C)=O)=C(C)N=c3s/c(=C\c4ccc5c(c4)OCO5)c(=O)n32)c(OC)c1 (stereo unspecified)	4	1	1
COC(=O)c1ccccc1NC(=O)c1cnc2sccn2c1=O	9	-2	-10
CCCNC(=O)Cn1cnc2sc(C(=O)NCCN(CC)CC)c(C)c2c1=O	6	2	-2
O=S(=O)(Nc1cccc2ncccc12)c1cccs1	34*	-4	-2
CC1=CC(=C2C(=O)c3ccccc3C2=O)C=C(C)O1	11	2	34
Cc1cc(S(=O)(=O)N2CCN(c3ncccn3)CC2)ccc1-n1cnnn1	4	0	-8
COc1ccc2cc3cc(C(=O)NCCN4CCN(c5ccccc5F)CC4)oc3nc2c1	4	1	0
Cn1cccc1Cc1nnc(SCC(=O)Nc2ccccc2)n1-c1ccc(F)cc1	4	61*	0
CC(=O)Nc1ccc(S(=O)(=O)/N=C2\SCCN2S(=O)(=O)c2ccc(NC(C)=O)cc2)cc1	16	0	0
SMILES	LNCaP diff act	S aureus QS inh	26S disassembly
CCN1CCN(C(c2cccs2)C(C)NS(=O)(=O)c2ccc(Br)cc2)CC1 (stereo unspecified)	32*	-4	-1
CCN(CC)CCNC(=O)c1cc2c(-c3ccc(Cl)cc3)nn(C)c2s1	40*	-1	1
CCn1ncc(C2=NOC(C(=O)NCCc3ccccc3)C2)c1C (stereo unspecified)	5	24	2
Cn1cccc1Cc1nnc(SCC(=O)Nc2ccc(F)cc2)n1-c1ccc(F)cc1	8	-7	3
Cc1ccc2c(c1)c1c(n2CC(O)CNC(CO)(CO)CO)CCCC1 (stereo unspecified)	30*	0	-2
O=C(CN1CCN(Cc2ccccc2)C1=O)NCc1ccc(Cl)cc1	4	3	0
Cc1ccc(S(=O)(=O)Nc2cc(C(=O)NCCN(C)C)ccc2N2CCCCC2)cc1	17	0	0
Cc1ccc(-c2noc(CCC(=O)NCCN3CCN(Cc4ccccc4)CC3)n2)cc1	21	-3	1
Cc1ccc(-c2noc(CN3C(C)CCCC3C)n2)cc1 (stereo unspecified)	2	0	1
Cc1nnc(SCC(=O)Nc2ccc(Br)cn2)[nH]c1=O	5	-2	-1
CCCSc1nc(N)c(C#N)c(-c2ccc(C)cc2)c1C#N	15	0	1
O=C(CN1C(=O)C2CCCN2c2ncc(Cl)cc21)NCc1ccc2c(c1)OCO2 (stereo unspecified)	10	1	55*
N[C@@H](Cc1cc(I)c(Oc2ccc(O)c(I)c2)c(I)c1)C(=O)O	4	21	0
O=C(CSc1ncnc2sc3c(c12)CCCCC3)NCc1ccco1	10	-1	2
